Several values for one entry are separate records, joined by “and”; a condition that tells them apart may be missing. Equal entries are not always repeated. Activity calls are given as the source filed them.
What was measured:
Albumin (Bos taurus) = Albumin (Bos taurus) (UniProt P02769); experiment: bovine serum albumin binders on microarray, profiling panel, artefact control for SMM control protein annotation, biochemical, small-molecule microarray, Alexa647 label, 635/667 nm fluorescence (AID 1118); conditions: BSA-A647 binding, fluorescence 635 nm, higher = more signal;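 note: score merges 667 nm emission intensity and signal-to-noise per printed compound spot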
[1] = small-molecule microarray binders of probe aXIP, primary screen, biochemical, NeuroSMM set, 635/667 nm fluorescence (AID 1119); conditions: higher = more signal, called active from +8 up or from −8 down;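 note: probe is the protein aXip251-270 applied at 1 µg/mL to compound-printed slides; binding of probe to printed compounds measured as 667 nm fluorescence plus signal to noise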
[2] = small-molecule binders of probe aNOTCH3, primary screen, biochemical, small-molecule microarray, 635/667 nm fluorescence (AID 1120); conditions: higher = more signal;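 note: probe is a biotin-tagged antibody raised against NOTCH3 rather than NOTCH3 protein; score merges spot fluorescence near 667 nm with spot signal to noise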
[3] = small-molecule binders of probe aNOTCH2, primary screen, biochemical, small-molecule microarray, 635/667 nm fluorescence (AID 1121); conditions: higher = more signal;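 note: score merges feature fluorescence read at 667 nm with its signal to noise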
[4] = target: Carbonic anhydrase 2 (Homo sapiens) (UniProt P00918); experiment: CAII small-molecule binders, profiling panel, biochemical, small-molecule microarray, Alexa647-labelled CAII (AID 1122); conditions: CAII-A647 binding fluorescence, higher = more signal
[5] = COS7 lysate on small-molecule microarray, probe aHis, 635 nm (AID 1123); conditions: COS7 cell lysate, fluorescence, higher = more signal;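 note: z-score combines 667nm fluorescence intensity with signal-to-noise per printed compound spot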
[6] = compound binding in COS7 lysate, probe aLAP1, primary screen, cell lysate, small-molecule microarray (AID 1124); conditions: probe aLAP1, fluorescence, higher = more signal;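 note: lysate comes from COS7 cells expressing LAP1 and is applied at 0.3 µg/mL; score merges spot fluorescence near 667 nm with signal-to-noise over triplicate slides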
Sam68 (KHDRBS1) = experiment: Sam68 small-molecule binders, primary screen, biochemical, small-molecule microarray, 635 nm fluorescence (AID 1125); conditions: small-molecule microarray binding, higher = more signal;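 note: score merges 667 nm channel intensity with signal to noise over triplicate slides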
[7] = system: Chordin-like protein 2 (CHRDL2); experiment: CHRDL2 small-molecule binders, primary screen, biochemical, small-molecule microarray, 635 nm fluorescence (AID 1126); conditions: small-molecule microarray binding, fluorescence 635 nm; higher = more signal;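 note: printed compound slides probed with Chrdl2 protein at 4 µg/mL for 1 h at 4 C; score merges 667 nm emission intensity with signal to noise over three replicate slides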
[8] = target: Concanavalin-A (Canavalia ensiformis) (UniProt P02866); experiment: ConA small-molecule binders, primary screen, artefact control for SMM control protein annotation, biochemical, small-molecule microarray, Alexa647 label, 635 nm (AID 1127); conditions: ConA-A647 binding fluorescence, higher = more signal;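 note: z combines 667 nm emission intensity with signal-to-noise across three replicate slides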
Chain of Concanavalin-A (Canavalia ensiformis) (P02866 whole entry, looked up): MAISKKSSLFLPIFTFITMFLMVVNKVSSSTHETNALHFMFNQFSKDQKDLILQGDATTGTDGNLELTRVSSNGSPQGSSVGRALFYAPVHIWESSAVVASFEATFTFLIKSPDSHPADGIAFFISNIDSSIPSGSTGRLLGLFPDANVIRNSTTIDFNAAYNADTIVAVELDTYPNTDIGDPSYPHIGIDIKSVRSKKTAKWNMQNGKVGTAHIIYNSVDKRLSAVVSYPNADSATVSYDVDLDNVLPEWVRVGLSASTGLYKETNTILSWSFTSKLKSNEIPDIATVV

Chain of Albumin (Bos taurus) (P02769 whole entry, looked up): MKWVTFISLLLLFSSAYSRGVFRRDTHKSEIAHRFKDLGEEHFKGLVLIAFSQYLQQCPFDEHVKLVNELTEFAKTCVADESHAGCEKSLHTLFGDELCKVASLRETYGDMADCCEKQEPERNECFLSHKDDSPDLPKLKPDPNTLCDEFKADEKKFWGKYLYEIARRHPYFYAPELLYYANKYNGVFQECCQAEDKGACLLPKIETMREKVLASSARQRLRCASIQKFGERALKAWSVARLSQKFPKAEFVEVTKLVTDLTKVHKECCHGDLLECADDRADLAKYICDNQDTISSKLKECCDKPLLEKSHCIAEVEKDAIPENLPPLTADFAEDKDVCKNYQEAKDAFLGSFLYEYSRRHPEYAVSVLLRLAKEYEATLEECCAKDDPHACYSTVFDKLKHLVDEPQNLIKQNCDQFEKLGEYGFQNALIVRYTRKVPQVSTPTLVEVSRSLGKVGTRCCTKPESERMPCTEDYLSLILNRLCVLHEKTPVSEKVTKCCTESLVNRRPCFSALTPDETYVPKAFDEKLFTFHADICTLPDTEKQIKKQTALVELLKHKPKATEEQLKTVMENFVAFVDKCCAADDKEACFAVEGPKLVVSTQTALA

Structure (SMILES)	composite z-score (Albumin (Bos taurus))	composite Z-score [1]	composite z-score [2]	composite z-score [3]	composite z-score [4]	composite z-score [5]	composite z-score [6]	composite z-score (Sam68 (KHDRBS1))	composite z-score [7]	composite z-score [8]
CCCNC(=O)OC[C@H]1O[C@H](CCON=C(C)CCN2CCc3nc(-c4ccccc4)c(-c4ccccc4)cc3C2)C=C[C@@H]1Oc1ccc(OC)cc1	0.216	0.126 (inactive)	0.0179	-0.108	-0.0398	0.73	0.354	0.389	-0.273	0.472
CC(C)CON=C1C[C@@H](O)[C@@H](O)[C@@H]2[C@@H]3C(=O)N(c4cccc(Oc5ccccc5)c4)C(=O)[C@@H]3CC[C@H]12	0.529	-0.116 (inactive)	-0.0077	-0.118	0.315	0.328	-0.216	0.594	0.22	0.882
C[N+](C)(C)CCCCNC(=O)[C@@H]1C[C@@H]2C(=O)N[C@@H](CCCC[N+](C)(C)C)C(=O)N2[C@@H]1c1cccc(OCCO)c1	-0.916 and -0.121	0.104 (inactive) and 2 (inactive)	0.197 and 0.129	-0.0066 and -0.0861	0.389 and 0.799	1.19 and 2.25	0.0458 and 1.65	1.31 and 0.767	1.56 and 1.47	1.13 and 0.657
CO[C@@H]1COC(=O)[C@H](Cc2ccccc2)NC(=O)CC=C[C@@H](C)[C@H](OC)COC(=O)[C@@H](C)NC(=O)CC=C[C@H]1C	-1.24 and 0.871	-0.17 (inactive) and -0.452 (inactive)	0.0522 and -0.023	-0.173 and -0.214	-0.0035 and 0.27	-0.0816 and -0.0434	-0.502 and 0.07	1.09 and 0.672	1.03 and 1.43	-0.85 and -0.233
C=CCN(C(=O)C1N(CCOCCO)C(=O)C2C(C(=O)O)C3C=CC21O3)c1ccc(OC)cc1 (stereo not given)	-0.0638 and -1.17	-0.598 (inactive) and -0.613 (inactive)	-0.421 and -0.459	-0.211 and -0.143	0.797 and 0.959	-0.39 and 0.89	1.39 and 0.112	-1.5 and -2.25	-2.17 and -3.32	-2.82 and -1.96
COC(=O)C1=C(C)N(Cc2ccccc2)C2=C(C(C)=O)C[C@@](O)(C(=O)OC)C(=O)N2[C@@H]1c1ccccc1	0.838 and 0.336	0.397 (inactive) and 0.38 (inactive)	-0.0895 and 0.0597	-0.0921 and -0.118	0.84 and 0.766	0.463 and -0.221	0.0922 and -0.421	1.24 and -0.523	0.571 and 0.377	-0.0847 and -0.495
CC(C)[Si]1(C(C)C)OCc2cc(C3CC3)nc(CCc3ccccc3)c21	-0.367 and -0.0511	-0.145 (inactive) and -0.387 (inactive)	-0.0716 and -0.135	-0.155 and -0.176	-0.344 and 0.027	-0.416 and 0.368	-0.0371 and -0.455	-0.636 and 0.47	0.32 and 0.195	0.211 and 0.513
C=CCN(CCCCC)C(=O)C1N(c2c(Cl)cccc2CO)C(=O)C2C(C(=O)O)C3C=CC21O3 (stereo not given)	-1.16 and -0.735	-0.823 (inactive) and 0.131 (inactive)	-0.508 and -0.548	-0.245 and -0.184	0.846 and 0.315	-0.115 and -0.621	-0.0989 and -0.178	-0.331 and -0.297	-2.24 and -2.28	-1.5 and -0.938
C=CCN(C(=O)C1N(C(C)(C)CO)C(=O)C2C(C(=O)O)C3C=CC21O3)C(C)(C)C (stereo not given)	-0.768 and -1.3	-0.057 (inactive) and -0.12 (inactive)	-0.664 and -0.47	-0.154 and -0.208	0.856 and 0.799	-1.2 and 0.643	-0.393 and 1.52	-0.967 and -0.65	-3.3 and -1.67	-0.855 and -1.83
CON(C)C(=O)c1nnc2c3ccccc3n(S(=O)(=O)c3ccc(C)cc3)c2n1	0.622 and 0.0016	0.891 (inactive) and 0.79 (inactive)	-0.0111 and 0.211	-0.104 and -0.109	0.393 and 0.481	0.19 and 1	0.101 and 0.208	0.41 and 1.3	0.828 and 0.553	1.1 and 1.14
C=CCN(Cc1ccccc1)C(=O)C1N(CCOCCO)C(=O)C2C(C(=O)O)C3C=CC21O3 (stereo not given)	-1.03 and 0.202	-0.124 (inactive) and 0.217 (inactive)	-0.611 and -0.41	-0.0984 and -0.183	0.903 and 0.881	1.33 and -1.28	1.24 and -0.375	-0.604 and -0.238	-3.42 and -2.87	-1.05 and -0.374
C=CCN(C(=O)C(c1cccs1)N(C(=O)/C=C\C(=O)O)C(C)(C)CO)c1ccc(OC)cc1 (stereo not given)	-0.427 and -0.637	-0.431 (inactive) and -0.215 (inactive)	-0.298 and -0.219	-0.143 and -0.133	0.937 and 0.938	1.72 and 0.0237	0.92 and 1.17	-0.294 and -0.786	-1.74 and -0.727	-0.692 and -0.93
Cc1cc2c(nc1C)CCCN2CC(C)ON=C[C@@H](C)[C@H](OCc1ccccc1)C(C)C (stereo not given in full)	-0.69	0.339 (inactive)	0.0642	-0.0596	-0.345	0.0869	-0.442	-1.3	0.173	-0.804
COC(=O)C1=C(C)N(Cc2ccccc2)[C@]23O[C@](C(=O)OC)(C(=O)N2[C@@H]1c1ccccc1)[C@@H](C(=O)OC)[C@H]3C(=O)OC	0.0583 and -0.396	-0.179 (inactive) and -0.813 (inactive)	-0.0947 and -0.0892	-0.165 and -0.106	0.266 and -0.244	0.189 and -0.172	-0.429 and -0.258	-0.192 and 0.227	-0.34 and 0.406	-1.07 and 0.249
